The values below come from PubChem BioAssay (EPA / NIEHS).

Records with an inconclusive call do not appear. The source made the active and inactive calls. How the source made its calls: active means hit-call score of the fitted dose curve at least 0.9, where 1 is the maximum; inconclusive means response in the unintended direction; inactive means score below 0.9.

Sequence of Broad substrate specificity ATP-binding cassette transporter ABCG2 (Homo sapiens) (Q9UNQ0 whole entry, looked up): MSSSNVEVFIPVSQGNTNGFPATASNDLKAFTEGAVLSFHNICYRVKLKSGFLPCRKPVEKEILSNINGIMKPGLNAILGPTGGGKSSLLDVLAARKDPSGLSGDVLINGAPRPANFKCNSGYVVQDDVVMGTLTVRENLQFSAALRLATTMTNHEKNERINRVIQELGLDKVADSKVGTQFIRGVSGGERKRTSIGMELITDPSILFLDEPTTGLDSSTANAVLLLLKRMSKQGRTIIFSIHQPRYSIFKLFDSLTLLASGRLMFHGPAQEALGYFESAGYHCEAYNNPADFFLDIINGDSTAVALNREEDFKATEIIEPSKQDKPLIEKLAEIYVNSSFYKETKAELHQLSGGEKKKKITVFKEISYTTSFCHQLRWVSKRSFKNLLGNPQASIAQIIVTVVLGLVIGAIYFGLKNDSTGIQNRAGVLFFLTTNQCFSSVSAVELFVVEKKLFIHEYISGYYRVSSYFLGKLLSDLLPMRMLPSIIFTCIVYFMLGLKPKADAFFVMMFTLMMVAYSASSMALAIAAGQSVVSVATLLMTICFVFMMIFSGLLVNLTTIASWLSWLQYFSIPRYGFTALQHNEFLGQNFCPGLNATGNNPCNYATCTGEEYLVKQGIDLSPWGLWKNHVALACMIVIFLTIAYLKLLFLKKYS

Read-out in the experiment: Broad substrate specificity ATP-binding cassette transporter ABCG2 (Homo sapiens) (UniProt Q9UNQ0)
The experiment can be described thus: CLD_ABCG2_48hr: CellzDirect (CLD) Gene Expression Assay for ABC Transporter (ABCG2) at 48 hours (AID 2283704).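 On AC50: potency for induction of ABCG2 mRNA above the DMSO baseline.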 On the procedure:
CLD_48hr is a cell-based, multiplexed-readout assay that uses hepatocyte, a human liver primary cell, with measurements taken at 48 hours after chemical dosing in a 96-well plate.CLD_ABCG2_48hr is one of 16 assay component(s) measured or calculated from the CLD_48hr assay. It is designed to make measurements of mRNA induction, a form of inducible reporter, as detected with chemiluminescence signals by Quantitative Nuclease Protection Assay (qNPA) technology.Data from the assay component CLD_ABCG2_48hr was analyzed at the endpoint, CLD_ABCG2_48hr, in the positive analysis fitting direction relative to DMSO as the negative control and baseline of activity. Using a type of inducible reporter, gain-of-signal activity can be used to understand changes in the reporter gene as they relate to the gene ABCG2. Furthermore, this assay endpoint can be referred to as a primary readout. To generalize the intended target to other relatable targets, this assay endpoint is annotated to the transporter intended target family, where subfamily is ABC transporter.
Human hepatocyte cultures were treated daily for two consecutive days with fresh dosing solutions containing appropriate concentrations of the 320 ToxCast chemicals (chemical identities were blinded to CellzDirect and other ToxCast collaborators), vehicle control (0.2% DMSO), and positive control inducers as summarized in Table 1. Due to the large number of treatment groups and chemicals examined, the ToxCast chemicals were divided into two groups (spanning two independent cultures of hepatocytes from separate donor preparations (Hu778: ToxCast plates 1 and 2; Hu776: ToxCast plates 3 and 4). Each preparation of human hepatocyte cultures was treated with respective vehicle control, medium only control, set of six positive controls/reference chemicals for the five hepatic receptor pathways, and a subset of eight of the ToxCast chemicals (indoxacarb, pyrithiobac-sodium, norflurazon, cyhalofop-butyl, methomyl, thiram, acetochlor, and propiconazole). These replicate data, coupled with internal replicates designed within the blinded ToxCast chemical library, provided additional data to evaluate interindividual differences between hepatocyte preparations and their potential impact on chemical profiles.Cell morphology and integrity were evaluated using phase-contrast microscopy as an indicator of hepatocyte cell health (Tyson & Green, 1987). Cultures for each treatment group (i.e., media, vehicle [0.2% DMSO], positive control inducers [multiple concentrations], and the ToxCast chemicals [multiple concentrations]) were observed and cell morphology was assessed relative to vehicle control cultures at each harvest time point (0, 6, 24, or 48 h). […] Images were evaluated at the conclusion of the study to assess changes in cell integrity and account for the effects of chemical exposure on uncharacteristic changes in concentration-dependent gene expression profiles. The results from these determinations of apparent cytotoxicity were annotated (yes/no) alongside the corresponding qNPA data for reference.At the conclusion of each treatment period, hepatocyte cultures (96-well) were washed with 1 volume of HBSS, lysed by addition of 25 ul ArrayPlate lysis buffer (HTG, Tucson, AZ), and 70 ul/well of Denaturation Oil, denatured by incubation at 95C for 10 min, and frozen at approximately -70C until analysis by nuclease protection assay (qNPA) (Roberts et al., 2007). For qNPA analysis, cell lysates were thawed at 50C for approximately 30 min, qNPA probes were added, and samples were incubated at 95C for 10 min to begin the detection process by denaturing the target RNA, dissociating the duplexes and secondary structure hybridization. At the conclusion of the hybridization period, S1 nuclease reagent was added to each sample to digest all nonprotected nucleotides at 50C for 60-90 min. […]
For `CC(C)(C)C(O)C(Oc1ccc(Cl)cc1)n1cncn1` (stereo not drawn), the call was inactive.

For `CNC(=O)CSP(=S)(OC)OC`, the outcome was inactive.

For `COP(=S)(OC)Oc1ccc([N+](=O)[O-])cc1`, the call was inactive.

On to `CCOc1nc(NC)nc(NC(=O)NS(=O)(=O)c2ccccc2C(=O)OC)n1`, for which the compound was called inactive.

Consider `COP(=O)(OC)OC=C(Cl)Cl`, for which the call was inactive.

In the case of `O=C(O)C(F)(F)C(F)(F)C(F)(F)C(F)(F)C(F)(F)C(F)(F)C(F)(F)F`, the compound was called inactive.

Turning to `COC(=O)c1ccccc1CS(=O)(=O)NC(=O)Nc1nc(OC)cc(OC)n1`, the call was inactive.

Consider `C#CCN1C(=O)COc2cc(F)c(N3C(=O)C4=C(CCCC4)C3=O)cc21`, for which the call was inactive.

As for `COc1cc(OC)nc(NC(=O)NS(=O)(=O)c2cc(NC=O)ccc2C(=O)N(C)C)n1`, the outcome was inactive.

In the case of `[2H]C1([2H])[n+]2ccccc2-c2cccc[n+]2C1([2H])[2H]`, the compound was classed as inactive.

Turning to `CC1(c2ccc(Oc3ccccc3)cc2)OC(=O)N(Nc2ccccc2)C1=O` (stereo not drawn), the compound was classed as inactive.

Turning to `C[C@H]1[C@H](c2ccc(Cl)cc2)SC(=O)N1C(=O)NC1CCCCC1`, the AC50 was 34.8 µM (active).

In the case of `CC(C)N(C(=O)COc1nnc(C(F)(F)F)s1)c1ccc(F)cc1`, the call was inactive.

With `O=C1c2ccccc2C(=O)N1SC(Cl)(Cl)Cl`, the compound was classed as inactive.

Consider `O=C(NC(=O)c1c(F)cccc1F)Nc1ccc(OC(F)(F)C(F)OC(F)(F)F)c(Cl)c1` (stereo not drawn), for which the compound was called inactive.

Regarding `CCCN(CCOc1c(Cl)cc(Cl)cc1Cl)C(=O)n1ccnc1`, the half-maximal activity concentration (AC50) was 35.4 µM (active).

Consider `ClC1C(Cl)C(Cl)C(Cl)C(Cl)C1Cl` (stereo not drawn), for which the call was inactive.

For the compound `Cc1cc(C)nc(NC(=O)NS(=O)(=O)c2ccccc2C(=O)OC2COC2)n1`, the outcome was inactive.

Regarding `CC(C)(C)C(O)/C(=C\c1ccc(Cl)cc1Cl)n1cncn1` (stereo not drawn), the AC50 was 31.5 µM (active).

For `COC(=O)c1ccccc1S(=O)(=O)NC(=O)Nc1nc(C)nc(OC)n1`, the compound was called inactive.

On to `CCC(C)Nc1c([N+](=O)[O-])cc(C(C)(C)C)cc1[N+](=O)[O-]` (stereo not drawn), for which the compound was classed as inactive.

On to `CCOC1Oc2ccc(OS(C)(=O)=O)cc2C1(C)C` (stereo not drawn), for which the outcome was inactive.

Take `CCC(C)(C)C(=O)OC1=C(c2ccc(Cl)cc2Cl)C(=O)OC12CCCCC2`: the call was inactive.

On to `O=[N+]([O-])c1c(Cl)c(Cl)c(Cl)c(Cl)c1Cl`, for which the result was inactive.

Consider `CCS(=O)(=O)c1cccnc1S(=O)(=O)NC(=O)Nc1nc(OC)cc(OC)n1`, for which the compound was classed as inactive.

As to `Oc1cc(Cl)ccc1Oc1ccc(Cl)cc1Cl`, the call was inactive.

Consider `O=S1OCC2C(CO1)C1(Cl)C(Cl)=C(Cl)C2(Cl)C1(Cl)Cl` (stereo not drawn), for which the outcome was inactive.

As to `CNC(=O)/C=C(\C)OP(=O)(OC)OC`, the call was inactive.

With `CC[C@H](C)[C@H]1O[C@]2(C=C[C@@H]1C)C[C@@H]1C[C@@H](C/C=C(\C)[C@@H](O[C@H]3C[C@H](OC)[C@@H](O[C@H]4C[C@H](OC)[C@@H](O)[C@H](C)O4)[C@H](C)O3)[C@@H](C)/C=C/C=C3\CO[C@@H]4[C@H](O)C(C)=C[C@@H](C(=O)O1)[C@]34O)O2` (tested in a mixture with another compound), the AC50 is 3.14 µM (active).

For `O=C(Nc1ccccc1)Nc1cnns1`, the compound was classed as inactive.

Regarding `N#Cc1c(Cl)c(Cl)c(Cl)c(C#N)c1Cl`, the result was inactive.

As for `Oc1ccc(Cl)cc1Cc1ccccc1`, the call was inactive.

In the case of `N#CN`, the outcome was inactive.

Consider `O=C(O)COc1ccc(Cl)cc1Cl`, for which the compound was classed as inactive.

With `CN1CSC(=S)N(C)C1`, the call was inactive.

As for `CCOCN(C(=O)CCl)c1c(C)cccc1CC`, the call was inactive.

As for `Clc1ccccc1-c1nnc(-c2ccccc2Cl)nn1`, the outcome was inactive.

Take `O=C(O)CCCOc1ccc(Cl)cc1Cl`: the result was inactive.
